Experimental data: PubChem BioAssay (NCATS)
Results filed as inconclusive are left out. Active and inactive are the calls of the source. Calls come from the whole dose curve; as a rule, active = well fitted curve in the direction sought with a large enough effect; inconclusive = small, poorly fitted or top-dose-only effect, or another doubt; inactive = no such curve, though single readings can be large; an effect the other way counts as inactive or inconclusive. Numbered stars: 1 amine (or outer) side, 2 acyl side, 3 side chain; on linkers, the order of the positions; unused ones are H or OH. Bridge positions count the residues as written; N and C are the ends. Square brackets hold non-standard residues; d marks the D form. Peptide text beside a SMILES is read from it. * marks the point of attachment. ξ: configuration not given here. ΔAla(Z-3-ureido) = NC(=O)N/C=C(\N)C(=O)O; X1 = NC1=NCCC(C(N[*:1])C(=O)[*:2])N1; ξβ3hOrn = NCCCC(N)CC(=O)*; Orn = NCCC[CH](N)C(=O)O; Dap = NC[CH](N)C(=O)O

Experiments:
[1] = S16 Schwann cell PMP22 intronic element firefly luciferase assay (AID 624032); note: nearly all actives have a fitted effect of over 30% in size
Method in brief: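 Rat S16 Schwann cells stably carrying firefly luciferase driven by a PMP22 intronic element, in 10% FBS, treated 24 h at 37 C. ONE-Glo luminescence normalized to PTC124 control and DMSO (0%); curves classed by r2, magnitude and activity.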

CP191 = assay: qHTS profiling for inhibitors of Plasmodium falciparum proliferation (AID 504749); note: nearly all actives have a fitted effect of over 60% in size; details: P. falciparum in erythrocytes, SYBR Green DNA, 72 h; series mostly up to 28.7 µM
Method in brief: (§1)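 P. falciparum-infected erythrocytes (0.3% parasitemia, 2.5% hematocrit) incubated with compound 72 h at 37 C, 5% CO2. Parasite DNA detected by SYBR Green after lysis, overnight at room temperature; normalised to 0.29 uM artemisinin and DMSO.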

CP262 = assay: as above; details: P. falciparum in erythrocytes, SYBR Green DNA, 72 h; series mostly up to 28.7 µM
Method in brief: as §1

CP335 = assay: as above; details: P. falciparum in erythrocytes, SYBR Green DNA, 72 h; series mostly up to 28.7 µM
Method in brief: as §1

AS120 = assay: as above; details: P. falciparum in erythrocytes, SYBR Green DNA, 72 h; series mostly up to 28.7 µM
Method in brief: as §1

ATS95 = assay: as above; details: P. falciparum in erythrocytes, SYBR Green DNA, 72 h; series mostly up to 28.7 µM
Method in brief: as §1

C2A = assay: as above; details: P. falciparum in erythrocytes, SYBR Green DNA, 72 h; series mostly up to 28.7 µM
Method in brief: as §1

CP211 = assay: as above; details: P. falciparum in erythrocytes, SYBR Green DNA, 72 h; series mostly up to 28.7 µM
Method in brief: as §1

CP215 = assay: as above; details: P. falciparum in erythrocytes, SYBR Green DNA, 72 h; series mostly up to 28.7 µM
Method in brief: as §1

CP247 = assay: as above; details: P. falciparum in erythrocytes, SYBR Green DNA, 72 h; series mostly up to 28.7 µM
Method in brief: as §1

CP256 = assay: as above; details: P. falciparum in erythrocytes, SYBR Green DNA, 72 h; series mostly up to 28.7 µM
Method in brief: as §1

CP297 = assay: as above; details: P. falciparum in erythrocytes, SYBR Green DNA, 72 h; series mostly up to 28.7 µM
Method in brief: as §1

Dd2 = assay: as above; details: P. falciparum in erythrocytes, SYBR Green DNA, 72 h; series mostly up to 28.7 µM
Method in brief: as §1

ECU = assay: as above; details: P. falciparum in erythrocytes, SYBR Green DNA, 72 h; series mostly up to 28.7 µM
Method in brief: as §1

N140 = assay: as above; details: P. falciparum in erythrocytes, SYBR Green DNA, 72 h; series mostly up to 28.7 µM
Method in brief: as §1

P93_24 = assay: as above; details: P. falciparum in erythrocytes, SYBR Green DNA, 72 h; series mostly up to 28.7 µM
Method in brief: as §1

PAD = assay: as above; details: P. falciparum in erythrocytes, SYBR Green DNA, 72 h; series mostly up to 28.7 µM
Method in brief: as §1

SC27B = assay: as above; details: P. falciparum in erythrocytes, SYBR Green DNA, 72 h; series mostly up to 28.7 µM
Method in brief: as §1

TAB113 = assay: as above; details: P. falciparum in erythrocytes, SYBR Green DNA, 72 h; series mostly up to 28.7 µM
Method in brief: as §1

TAB165 = assay: as above; details: P. falciparum in erythrocytes, SYBR Green DNA, 72 h; series mostly up to 28.7 µM
Method in brief: as §1

Measured: Potency
Potency is the fitted concentration of half-maximal effect.

COc1ccc(-c2nc3ccc(C4=C(C)CC(=O)NN4)cc3[nH]2)cc1
inactive: [1] | CP191 | CP262 | CP335

NCCCC(N)CC(=O)NCC1NC(=O)C(CO)NC(=O)C(N)CNC(=O)C(C2CCN=C(N)N2)NC(=O)/C(=C/NC(N)=O)NC1=O (stereo not drawn) (H-[Dap]S[Dap](ξβ3hOrn)[ΔAla(Z-3-ureido)][X1]; lactam 1-C; configuration not given here)
not listed: [1]
inactive: all other assays above

O=C(OCC1OC(OC(=O)c2cc(O)c(O)c(OC(=O)c3cc(O)c(O)c(O)c3)c2)[C@@H](OC(=O)c2cc(O)c(O)c(OC(=O)c3cc(O)c(O)c(O)c3)c2)C(OC(=O)c2cc(O)c(O)c(OC(=O)c3cc(O)c(O)c(O)c3)c2)C1OC(=O)c1cc(O)c(O)c(OC(=O)c2cc(O)c(O)c(O)c2)c1)c1cc(O)c(O)c(OC(=O)c2cc(O)c(O)c(O)c2)c1 (stereo partly specified)
active: AS120 2.51 µM | ATS95 2.82 µM | C2A 2.82 µM | CP191 2.82 µM | CP211 4.78 µM | CP215 3.79 µM | CP247 2.82 µM | CP256 3.55 µM | CP262 4.26 µM | CP297 3.79 µM | CP335 1.69 µM | Dd2 2.24 µM | ECU 2.24 µM | N140 2.24 µM | P93_24 2.51 µM | PAD 3.55 µM | SC27B 3.16 µM | TAB113 2.24 µM | TAB165 2 µM

O=C(O)c1ccccc1-c1c2cc(Br)c(=O)c(Br)c-2oc2c(Br)c(O)c(Br)cc12
not listed: CP297
inactive: all other assays above

Cn1cc(O)nc1NC(=O)Nc1cccc(Cl)c1
not listed: CP191 | CP262 | CP256
inactive: all other assays above

CCC(Oc1ccccc1)C(=O)NC1C(=O)N2C1SC(C)(C)C2C(=O)O (stereo unspecified)
inactive: all assays above

CC(C)CC1NC(=O)C(CCCN)NC(=O)C(C(C)C)NC(=O)C2CCCN2C(=O)C(Cc2ccccc2)NC(=O)C(CC(C)C)NC(=O)C(CCCN)NC(=O)C(C(C)C)NC(=O)C2CCCN2C(=O)C(Cc2ccccc2)NC1=O (stereo unspecified) (cyclo(FPV[Orn]LFPV[Orn]L); configuration not given here)
active: [1] 642 nM | AS120 0.0028 µM | ATS95 0.0009 µM | C2A 0.0025 µM | CP191 0.0028 µM | CP211 0.0013 µM | CP215 0.0011 µM | CP247 0.0028 µM | CP256 0.004 µM | CP297 0.0012 µM | CP335 0.0005 µM | Dd2 0.0011 µM | ECU 0.0032 µM | N140 0.0013 µM | P93_24 0.002 µM | PAD 0.0008 µM | SC27B 0.0063 µM | TAB113 0.0022 µM | TAB165 0.0013 µM

CC(C)C(NC(=O)C(CC(=O)O)NC(=O)C(CCCCN)NC(=O)C(N)CCCN=C(N)N)C(=O)NC(Cc1ccc(O)cc1)C(=O)O (stereo unspecified) (H-RKDVY-OH; configuration not given here)
inactive: all assays above

C=CC1=C(C(=O)O)N2C(=O)[C@@H](NC(=O)C(N=O)c3csc(N)n3)[C@H]2SC1 (stereo partly specified)
inactive: all assays above

CC1(C)C(/C=C/C=C/C=C/C=C2\N(CCCCS(=O)(=O)O)c3ccc4ccccc4c3C2(C)C)=[N+](CCCCS(=O)(=O)[O-])c2ccc3ccccc3c21
not listed: CP335
inactive: all other assays above

NC(=O)CCC1NC(=O)C(Cc2ccccc2)NC(=O)C(Cc2ccc(O)cc2)NC(=O)CCSSCC(C(=O)N2CCCC2C(=O)NC(CCCN=C(N)N)C(=O)NCC(N)=O)NC(=O)C(CC(N)=O)NC1=O (stereo unspecified)
inactive: all assays above
